Measured values as given in PubChem BioAssay (EPA / NIEHS).
Results filed as inconclusive are left out. The source made the active and inactive calls. Rule for the calls: active = hit-call score of the fitted dose curve at least 0.9, where 1 is the maximum; inconclusive = response in the unintended direction; inactive = score below 0.9.

read-out: Cytochrome P450 2C19 (Homo sapiens) (UniProt P33261); experiment: CLD_CYP2C19_48hr: CellzDirect (CLD) Gene Expression Assay for xenobiotic metabolism (CYP2C19) at 48 hours (AID 2283700);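 note: fitted upward so actives raise CYP2C19 mRNA above the 0.2% DMSO vehicle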
Procedure: CLD_48hr is a cell-based, multiplexed-readout assay that uses hepatocyte, a human liver primary cell, with measurements taken at 48 hours after chemical dosing in a 96-well plate.CLD_CYP2C19_48hr is one of 16 assay component(s) measured or calculated from the CLD_48hr assay. It is designed to make measurements of mRNA induction, a form of inducible reporter, as detected with chemiluminescence signals by Quantitative Nuclease Protection Assay (qNPA) technology.Data from the assay component CLD_CYP2C19_48hr was analyzed at the endpoint, CLD_CYP2C19_48hr, in the positive analysis fitting direction relative to DMSO as the negative control and baseline of activity. Using a type of inducible reporter, gain-of-signal activity can be used to understand changes in the reporter gene as they relate to the gene CYP2C19. Furthermore, this assay endpoint can be referred to as a primary readout. To generalize the intended target to other relatable targets, this assay endpoint is annotated to the cyp intended target family, where subfamily is xenobiotic metabolism.
Human hepatocyte cultures were treated daily for two consecutive days with fresh dosing solutions containing appropriate concentrations of the 320 ToxCast chemicals (chemical identities were blinded to CellzDirect and other ToxCast collaborators), vehicle control (0.2% DMSO), and positive control inducers as summarized in Table 1. Due to the large number of treatment groups and chemicals examined, the ToxCast chemicals were divided into two groups (spanning two independent cultures of hepatocytes from separate donor preparations (Hu778: ToxCast plates 1 and 2; Hu776: ToxCast plates 3 and 4). Each preparation of human hepatocyte cultures was treated with respective vehicle control, medium only control, set of six positive controls/reference chemicals for the five hepatic receptor pathways, and a subset of eight of the ToxCast chemicals (indoxacarb, pyrithiobac-sodium, norflurazon, cyhalofop-butyl, methomyl, thiram, acetochlor, and propiconazole). These replicate data, coupled with internal replicates designed within the blinded ToxCast chemical library, provided additional data to evaluate interindividual differences between hepatocyte preparations and their potential impact on chemical profiles.Cell morphology and integrity were evaluated using phase-contrast microscopy as an indicator of hepatocyte cell health (Tyson & Green, 1987). Cultures for each treatment group (i.e., media, vehicle [0.2% DMSO], positive control inducers [multiple concentrations], and the ToxCast chemicals [multiple concentrations]) were observed and cell morphology was assessed relative to vehicle control cultures at each harvest time point (0, 6, 24, or 48 h). […] Images were evaluated at the conclusion of the study to assess changes in cell integrity and account for the effects of chemical exposure on uncharacteristic changes in concentration-dependent gene expression profiles. The results from these determinations of apparent cytotoxicity were annotated (yes/no) alongside the corresponding qNPA data for reference.At the conclusion of each treatment period, hepatocyte cultures (96-well) were washed with 1 volume of HBSS, lysed by addition of 25 ul ArrayPlate lysis buffer (HTG, Tucson, AZ), and 70 ul/well of Denaturation Oil, denatured by incubation at 95C for 10 min, and frozen at approximately -70C until analysis by nuclease protection assay (qNPA) (Roberts et al., 2007). For qNPA analysis, cell lysates were thawed at 50C for approximately 30 min, qNPA probes were added, and samples were incubated at 95C for 10 min to begin the detection process by denaturing the target RNA, dissociating the duplexes and secondary structure hybridization. At the conclusion of the hybridization period, S1 nuclease reagent was added to each sample to digest all nonprotected nucleotides at 50C for 60-90 min. […]

Sequence of Cytochrome P450 2C19 (Homo sapiens) (P33261 whole entry, looked up): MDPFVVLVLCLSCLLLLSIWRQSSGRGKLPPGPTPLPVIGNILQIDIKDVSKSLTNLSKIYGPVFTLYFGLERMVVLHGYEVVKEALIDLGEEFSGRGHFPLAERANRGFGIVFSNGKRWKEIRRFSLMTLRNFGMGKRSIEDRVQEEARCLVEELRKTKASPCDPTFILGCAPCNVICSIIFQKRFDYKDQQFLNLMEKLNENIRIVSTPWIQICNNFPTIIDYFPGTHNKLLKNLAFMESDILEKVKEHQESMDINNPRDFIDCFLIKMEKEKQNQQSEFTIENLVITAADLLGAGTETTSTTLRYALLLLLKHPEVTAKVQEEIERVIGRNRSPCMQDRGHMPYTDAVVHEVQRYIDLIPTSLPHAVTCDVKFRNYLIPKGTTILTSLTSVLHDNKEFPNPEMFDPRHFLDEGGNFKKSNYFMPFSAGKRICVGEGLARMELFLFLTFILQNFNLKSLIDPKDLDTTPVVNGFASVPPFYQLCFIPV

| Structure (SMILES) | outcome |
| --- | --- |
| CC(C)(C)c1ccc(CSc2cnn(C(C)(C)C)c(=O)c2Cl)cc1 | inactive |
| COc1nc(NC(C)C)nc(NC(C)C)n1 | inactive |
| COC(=O)C(C)Oc1ccc(Oc2ccc(Cl)cc2Cl)cc1 (centres undefined) | inactive |
| C=CCC1=C(C)[C@@H](OC(=O)[C@@H]2[C@@H](C=C(C)C)C2(C)C)CC1=O | inactive |
| COC(=O)C=C(C)OP(=O)(OC)OC | inactive |
| CCON=C(CC)C1=C(O)CC(c2c(C)cc(C)cc2C)CC1=O (centres undefined) | inactive |
| Oc1ccccc1-c1ccccc1 | inactive |
| COP(N)(=O)SC (centres undefined) | inactive |
| COc1cnc(OC)n2nc(NS(=O)(=O)c3c(OCC(F)F)cccc3C(F)(F)F)nc12 | inactive |
| CC1COC(Cn2cncn2)(c2ccc(Oc3ccc(Cl)cc3)cc2Cl)O1 (centres undefined) | inactive |
| N#CC(CCc1ccc(Cl)cc1)(Cn1cncn1)c1ccccc1 (centres undefined) | inactive |
| CCCCC(CC)COC(=O)c1ccccc1C(=O)OCC(CC)CCCC (centres undefined) | inactive |
| Cc1cc(Cl)ccc1OCC(=O)O | inactive |
| C=CC1(C)OC(=O)N(c2cc(Cl)cc(Cl)c2)C1=O (centres undefined) | inactive |
| CCOC(=O)C(Cl)Cc1cc(-n2nc(C)n(C(F)F)c2=O)c(F)cc1Cl (centres undefined) | inactive |
| CCCCOC(=O)c1ccccc1C(=O)OCCCC | inactive |
| CCCCNC(=O)OCC#CI | inactive |
| O=C(O)c1nc(Cl)ccc1Cl | inactive |
| CCNc1nc(Cl)nc(NCC)n1 | inactive |
| CCCCNC(=O)n1c(NC(=O)OC)nc2ccccc21 | inactive |
| COc1ccc(C(c2ccc(OC)cc2)C(Cl)(Cl)Cl)cc1 | inactive |
| COc1nc(C)nc(NC(=O)NS(=O)(=O)c2ccccc2Cl)n1 | inactive |
| CCOc1cc(Oc2ccc(C(F)(F)F)cc2Cl)ccc1[N+](=O)[O-] | inactive |
| CS/C(C)=N/OC(=O)N(C)SN(C)C(=O)O/N=C(\C)SC | inactive |
